From PubChem BioAssay (Tox21)
Results filed as inconclusive are left out. Activity calls are given as the source filed them. Calls follow the shape of the dose curve; as a rule, active = well fitted cell-killing curve with a large enough effect in the repeat runs; inconclusive = weak or mixed curves, or effect the other way; inactive = flat fitted curve, though single readings scatter.

experiment: qHTS RealTime-Glo MT Cell Viability Assay in HEK293 cells - 0 hour (AID 1224880); details: RealTime-Glo luminescence; series mostly up to 76.8 µM; activity change, negative = cytotoxicity: at the top concentration; also: top concentration of the series differs between compounds; nearly all actives have a fitted effect of over 45% in size
How it was run: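 Luminescence readout at each listed time point; HEK293, 600 cells/well, RealTime-Glo MT reagent added with cells; compounds pinned (23 nL in DMSO) after 5 h at 37 C; continuous culture at 37 C.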
% is scaled to controls: 0 for no effect and ±100 for the full control effect.

| Compound | activity change, negative = cytotoxicity | Potency |
| --- | --- | --- |
| CN1C(=O)c2ccc([N+](=O)[O-])cc2C1=O | 0.806% (inactive) |  |
| CC(C)(C)c1ccccc1 | 7.61% (inactive) |  |
| Nc1nc2ccccc2[nH]1 |  | inactive |
| c1ccc2c(c1)CCCC2C1=NCCN1 (stereo unspecified) | 10.2% [at 35.3 µM] (inactive) |  |
| O=C(Cl)c1cccc(C(=O)Cl)c1 |  | inactive |
| CCc1cc(C(C)(C)C)c(O)c(C(C)(C)C)c1 |  | inactive |
| CC[C@@H](N)CO | -0.313% (inactive) |  |
| Cc1ccc(-c2cc(C(F)(F)F)nn2-c2ccc(S(N)(=O)=O)cc2)cc1 |  | inactive |
| CCCCCCCCCCCCCC[P+](CCCC)(CCCC)CCCC |  | inactive |
| CCC(CO)(CO)COCC(CC)(CO)CO | 0.0744% (inactive) |  |
| Nc1cc(S(=O)(=O)O)cc2cc(S(=O)(=O)O)cc(O)c12 |  | inactive |
| O=C(O)Cn1cnnn1 | 7.35% [at 35.3 µM] (inactive) |  |
| Oc1ccc(Cl)cc1Cc1cc(Cl)ccc1O |  | inactive |
| c1cnc2cc3c(cc2n1)C1CNCC3C1 | 1.09% [at 35.3 µM] (inactive) |  |
| C=C(C)C(=O)O |  | inactive |
| CCN(CC)CCOc1ccc(/C(=C(\Cl)c2ccccc2)c2ccccc2)cc1 | 13.5% [at 35.3 µM] (inactive) |  |
| NCCCCCC(=O)O | 8.22% [at 35.3 µM] (inactive) |  |
| CC(C)CCOC(=O)c1ccc(N(C)C)cc1 | 10.3% [at 35.3 µM] (inactive) |  |
| CCN(CC)c1ccc2c(C)cc(=O)oc2c1 |  | inactive |
| CCCNC(C)C(=O)Nc1ccccc1C (stereo unspecified) | -9.49% [at 35.3 µM] (inactive) |  |
| CCOC(=O)C(C)C(C)=O (stereo unspecified) | 1.91% (inactive) |  |
